DT40 TDP1 CPT: qHTS for Inhibitors of human tyrosyl-DNA phosphodiesterase 1 (TDP1): qHTS in cells in presence of CPT; chicken DT40 Tdp1-/-;hTDP1 cells + 20 nM CPT, ATP luminescence, 48 h; Potency, µM (doses to about 46.2 µM), without a hit: top-dose activity change, negative = growth inhibition, usual class: inhibitors; 420,000 compounds, 12% hits; AID 686979, 2013; note: potency is the fitted concentration of half-maximal effect; % is set by controls: 0 for no effect and ±100 for the full control effect; nearly all actives have a fitted effect of over 55% in size
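Chicken DT40 Tdp1-/- cells stably complemented with human TDP1 were seeded at 400 cells/well in medium containing 20 nM camptothecin, exposed to pin-transferred compounds, and grown at 37 °C for at least 48 hr. Viability was read as ATP luminescence.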
TDP1 cell noCPT: qHTS for Inhibitors of human tyrosyl-DNA phosphodiesterase 1 (TDP1): qHTS in cells in absence of CPT; DT40 Tdp1-/- hTDP1 cells, no CPT, ATP luminescence, 48 h; Potency, µM (series often up to 46.2 µM), for inactives: at the highest dose activity change, negative = growth inhibition, hits mostly inhibitors; 420,000 compounds, 15% hits; note: potency is the fitted concentration of half-maximal effect; % is set by controls: 0 for no effect and ±100 for the full control effect; nearly all actives have a fitted effect of over 55% in size
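Seeded 400 DT40-hTDP1 cells/well (vehicle DMSO, no 20 nM CPT); pinned compounds; ≥48 hr at 37 °C; CellTiter-Glo luminescence as viability measure.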
D3 ag: qHTS of D3 Dopamine Receptor Agonist: qHTS; D(3) dopamine receptor (Homo sapiens), P35462; D3R DiscoveRx beta-arrestin cells, luminescence, 90 min; max activation, %; 410,000 compounds, 0.58% hits; in the data active = max activation above about 30%; note: 0% is about no effect
Target sequence (P35462 whole entry, looked up): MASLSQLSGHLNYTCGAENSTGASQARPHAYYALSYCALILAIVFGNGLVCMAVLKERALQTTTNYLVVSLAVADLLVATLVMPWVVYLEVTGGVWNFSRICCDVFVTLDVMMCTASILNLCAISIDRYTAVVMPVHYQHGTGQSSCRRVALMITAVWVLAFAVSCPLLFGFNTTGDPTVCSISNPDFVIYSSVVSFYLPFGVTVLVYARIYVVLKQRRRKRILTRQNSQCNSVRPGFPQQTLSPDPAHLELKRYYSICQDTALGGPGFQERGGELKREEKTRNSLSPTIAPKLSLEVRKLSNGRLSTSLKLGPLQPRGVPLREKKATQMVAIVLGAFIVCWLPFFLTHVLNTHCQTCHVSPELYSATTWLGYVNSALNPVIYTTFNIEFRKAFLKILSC
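Cells at 1500/well, incubated overnight, then treated with pinned compounds (dopamine as control) for 90 min at 37 degrees C. DiscoveRx reagent added for 30 - 60 minutes at room temperature; luminescence read.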
IL1B secr inh: qHTS for Inhibitors of Inflammasome Signaling: IL-1-beta AlphaLISA Primary Screen; THP-1 LPS/ATP IL-1B secretion, AlphaLISA, 16 h; hits give low values; activity change, % at 57.5 µM; 360,000 compounds, 4.7% hits; AID 743279, 2014; in the data active = activity change below about -50%; inconclusive = mostly about -30% to -49%; note: % is set by controls: 0 for no effect and ±100 for the full control effect
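THP-1 cells pretreated 1 hr with compounds (up to 57.5 uM final), then stimulated with LPS (250 ng/mL final) plus ATP (1.25 mM final); secreted IL-1B measured by AlphaLISA after 16 hr, decreased signal indicating inhibition.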
DRD3 antagonist: qHTS of D3 Dopamine Receptor Antagonist: qHTS. D(3) dopamine receptor (Homo sapiens), P35462. D3R cells, DiscoveRx beta-arrestin luminescence, antagonist mode; hits give low values. max response, negative = inhibition, %. 360,000 compounds, 2.5% hits; in the data active = max response below about -50%; inconclusive = no clear call, values can overlap the other calls; note: % is set by controls: 0 for no effect and ±100 for the full control effect
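Cells plated overnight at 1500 cells/well, then exposed to library compounds with dopamine controls for 90 minutes at 37 degrees C. DiscoveRx reagent added for 30–60 minutes at room temperature; luminescence read, quantitative HTS format.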
ClpP mod: qHTS Assay for Activators of ClpP. Potency, µM (highest dose often 57.5 µM), inactives show at the highest dose activity change, negative = active. AID 651965, 2013. 340,000 compounds, 1.9% hits. ATP-dependent Clp protease proteolytic subunit (Bacillus subtilis (strain 168)), P80244. purified B. subtilis ClpP, FRET peptide cleavage, 20 min; active = well fitted falling curve with a large enough effect; inconclusive = small, poorly fitted or top-dose-only effect; inactive = no such curve, though single readings can be large or run the other way; note: potency is the fitted concentration of half-maximal effect; the source files actives as falling curves though it sought activators and does not explain the sign; nearly all actives have a fitted effect of over 65% in size
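Purified B. subtilis ClpP, 10 microg/mL final in Tris/HCl pH8 with KCl, BSA, glycerol and Tween-20, cleaved an Abz/nitrotyrosine-quenched decapeptide. Fluorescence (ex 320, em 430) was read at 0 and 20 min at room temperature. Delta was normalized to 5.8 microM ADEP and DMSO/no-enzyme controls.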
Starred values were filed as active, the others as inactive; ? = inconclusive; nt = no result given; ! = repeats disagree. Only some compounds are listed: those with a hit (about 21% of all), similar ones and a draw of the others. Unless noted, calls come from the whole dose curve; as a rule, active = well fitted inhibition curve with a large enough effect; inconclusive = small, poorly fitted or top-dose-only effect; inactive = flat fitted curve, though single readings scatter.

SMILES	DT40 TDP1 CPT	TDP1 cell noCPT	D3 ag	IL1B secr inh	DRD3 antagonist	ClpP mod
O=C(Nc1ccc(Oc2cccnc2)cc1)c1ccc([N+](=O)[O-])cc1	-26%	?	2	?	-10	nt
CC(C)=CC(=O)Nc1ccc(S(=O)(=O)Nc2ccccn2)cc1	-10%	-22%	1	-2	20	-8%
Cc1cccc(-c2nc3c(c(SCC(=O)N(C)C)n2)CCCC3)c1	?	16µM*	1	0	17	0%
Cc1ccnc(NC(c2ccccn2)c2c(C)[nH]c3ccccc23)c1 (stereo not drawn)	?	?	8	-106*	13	nt
Nn1c(SCC(=O)Nc2ccc3c(c2)OCCO3)nnc(CCC(=O)O)c1=O	21µM*	?	2	-4	2	-2%
O=C(Nc1ccc(C(=O)N2CCN(c3ccc(F)cc3)CC2)cc1)c1nsc2ccccc12	?	?	9	nt	nt	-4%
O=C1NC[C@@H](CCCCN2C[C@H](Cc3ccccc3)N(CC3CCCCC3)C(=O)C2=O)N(Cc2ccccc2)C1=O	0%	-21%	-4	36	-3	0%
COc1cc(F)ccc1-c1csc(C(C)(O)c2ccc(F)c(F)c2)n1 (stereo not drawn)	?	18µM*	4	17	15	0%
COC(=O)C(C(=O)OC)c1ccccc1NS(=O)(=O)c1c(C)cc(C)cc1C	16µM*	21µM*	6	34	17	0%
CC1CN(CC(=O)NN=C(c2ccccc2)c2ccccc2)CC(C)O1 (stereo not drawn)	?	-14%	-2	0	-7	2%
COc1ccc(CCN2C(=O)C3C4CCC(C4=C(C)C)C3C2=O)cc1OC (stereo not drawn)	?	8.2µM*	5	2	1	1%
O=S(=O)(c1ccc2c(c1)CCC2)N1CCNCC1	2%	-16%	-5	-6	-9	28µM*
CS(=O)(=O)c1cccc(C(=O)Nc2ccc(S(=O)(=O)N3CCCCC3)cc2)c1	10µM*	18µM*	-2	11	-13	1%
CN(Cc1ccccc1)C(=O)c1ccc(Cl)c([N+](=O)[O-])c1	?	?	-9	-90*	-15	0%
CCN(CC(=O)NCc1ccc(Cl)cc1)C(=O)CCC(=O)c1ccc(F)cc1	?	?	3	-4	5	-4%
O=C(c1ccccc1)N1CCN(Cc2ccccc2Br)CC1	?	-33%	0	-7	-62*	2%
O=C(COC(=O)c1cccc(O)c1)Nc1ccc(S(=O)(=O)N2CCOCC2)cc1	-4%	10%	0	?	-14	-2%
O=C(COc1ccccc1)Nc1nc2c(s1)CCCC2	?	?	-13	-20	-77*	nt
O=C(NCc1ccccc1)c1cccc2c1C(=O)c1ccc(/C=C/c3ccccc3)cc1S2(=O)=O	?	?	5	13	1	-25%
CCCN1CNc2c(c(=O)[nH]c(=S)n2CCc2ccccc2OC)C1	?	?	nt	nt	nt	0%
Cn1c(=O)c(-c2cccs2)nc2cnc(N3CCOCC3)nc21	9%	27%	nt	nt	nt	nt
COC(=O)C1=COC(C)C2CN3CCc4c([nH]c5cc(OC)c(OC)cc45)C3CC12 (stereo not drawn)	?	?	-10	-22	-9	2%
CC(C)NC(=O)N1Cc2cc(C(=O)NC3CCCC3)nc(-c3cccc(-c4cccnc4)c3)c2[C@@H]1CCO	?	13µM*	-12	-13	2	1%
CCOc1ccccc1NC(=O)C1CCCN(S(=O)(=O)c2cccs2)C1 (stereo not drawn)	23µM*	23µM*	-7	nt	nt	1%
